Compound activity: PubChem BioAssay, National Center for Advancing Translational Sciences (NCATS)
HEK cytotox – Cytotoxic Profiling in HEK 293 Cell Line of Diverse Libraries Using Quantitative High-Throughput Screening | HEK 293 viability, ATP luminescence (CellTiter-Glo), 48-72 h | Potency, µM (top dose mostly 115 µM), for the others: top-dose activity change, negative = cytotoxicity, hits mostly inhibitors | 94,000 tested, 6.6% active | AID 1345083, 2018; also: nearly all actives have a fitted effect of over 60% in size
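HEK 293 seeded at 250 cells/well receive compound via pintool. After 48 or 72 hr at 37 degree Celsius, 5% CO2 and 95% humidity, CellTiter-Glo is dispensed and luminescence read following 10 min at room temperature.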
NPR1 antag – Natriuretic polypeptide receptor (hNpr1) antagonism - Primary qHTS. 76,000 tested, 1.6% active. Atrial natriuretic peptide receptor 1 (Homo sapiens), P16066. Potency, µM (series often up to 46.3 µM), for inactives: top-dose activity change, negative = inhibition, actives largely listed as inhibitors. AID 1347048, 2019. HEK293 hNpr1 GloSensor cGMP, ANP-stimulated luminescence; calls by dose curve; also: nearly all actives have a fitted effect of over 60% in size
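HEK293 cells stably expressing human Npr1 and cGMP GloSensor pGS-40F, loaded 2 h with 2% GloSensor reagent, given compound 30 min at room temperature. Luminescence read before and 20 min after 0.1 nM hNppA.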
NIH3T3 tox – Cytotoxic Profiling in NIH 3T3 Cell Line of Diverse Libraries Using Quantitative High-Throughput Screening. NIH 3T3 viability, CellTiter-Glo ATP luminescence, 48-72 h. Potency, µM (doses to about 96.7 µM), for inactives: at the highest dose activity change, negative = cytotoxicity, most hits filed as inhibitors. 94,000 tested, 4.3% active. AID 1345082, 2018; also: nearly all actives have a fitted effect of over 55% in size
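Cytotoxicity was measured by CellTiter-Glo ATP luminescence after 48 or 72 h compound exposure at 37 °C. Mouse NIH 3T3 fibroblasts were seeded at 400 cells/well and dosed by 23 nL pin transfer.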
FLuc inh – Firefly luciferase inhibition profiling of diverse chemical library using quantitative high-throughput screening; purified P. pyralis luciferase, luminescence, biochemical; Potency, µM (series often up to 115 µM), actives largely listed as inhibitors; 76,000 tested, 2.5% active; also: nearly all actives have a fitted effect of over 65% in size
Target sequence (P08659 whole entry, looked up): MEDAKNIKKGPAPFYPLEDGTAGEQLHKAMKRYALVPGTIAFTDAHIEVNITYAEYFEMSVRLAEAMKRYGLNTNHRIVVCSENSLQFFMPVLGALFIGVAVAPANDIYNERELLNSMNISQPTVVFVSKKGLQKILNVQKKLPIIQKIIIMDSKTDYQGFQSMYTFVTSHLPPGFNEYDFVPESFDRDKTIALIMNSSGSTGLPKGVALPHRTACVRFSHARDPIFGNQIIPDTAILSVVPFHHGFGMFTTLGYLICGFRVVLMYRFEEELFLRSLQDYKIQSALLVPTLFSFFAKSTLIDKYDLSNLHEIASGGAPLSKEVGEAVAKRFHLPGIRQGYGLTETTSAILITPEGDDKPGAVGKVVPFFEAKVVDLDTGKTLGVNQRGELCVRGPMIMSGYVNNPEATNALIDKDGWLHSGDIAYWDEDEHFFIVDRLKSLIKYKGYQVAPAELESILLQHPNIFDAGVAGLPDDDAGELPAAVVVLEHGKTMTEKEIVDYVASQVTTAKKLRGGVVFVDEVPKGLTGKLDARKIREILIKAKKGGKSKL
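Luminescence read by CCD imaging after purified firefly luciferase (10nM final) was added to substrate buffer holding 10uM D-luciferin and 10uM ATP, pH 7.5, pre-dosed with compound.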
Numbers without * were called inactive; i = inactive; u = inconclusive; x = not tested or not shown; [ ] = remark or other dose. Hits are enriched below; roughly 11% of the tested compounds scored in any of these assays. Unless noted, calls follow the shape of the dose curve; as a rule, active = well fitted curve in the direction sought with a large enough effect; inconclusive = small, poorly fitted or top-dose-only effect, or another doubt; inactive = no such curve, though single readings can be large; an effect the other way counts as inactive or inconclusive. % is scaled to controls: 0 for no effect and ±100 for the full control effect; potency is read from the fitted curve at half-maximal effect.

SMILES | HEK cytotox | NPR1 antag | NIH3T3 tox | FLuc inh
COc1ccc(-c2cc(-c3cccc(OC)c3OC)cn3cncc23)cc1 | 89µM* | 0%[70.6 µM] | u | u
Fc1ccccc1-c1n[nH]c2c1CN(Cc1cccn1-c1nccs1)CC2 | u | -11% | -34% | i
O=C(c1cc(F)cc(F)c1)N1CCC(Cc2nc(-c3ccc(F)cc3)no2)CC1 | u | u | u | i
COc1ccc(-c2ccc(C(=O)N3CCC(NC(=O)NC4CCCC4)CC3)cc2)nn1 | u | x | -14% | x
CCCc1ccc(CN2CC[C@@H]3[C@@H](CCC(=O)N3CCc3cnc[nH]3)C2)o1 | u | -21% | -23% | i
Cc1cn2nc(C(=O)N3CCC(C(=O)NCc4cccnc4)CC3)cc2c(=O)[nH]1 | 6% | 3% | 4% | i
COc1cccc(-c2ccccc2NC(=O)C2CCN(Cc3ccccc3F)CC2)c1 | u | u | 45µM* | i
CC1(c2ccccc2)N(Cc2ccccc2)C(=O)OC12CCN(C(=O)CN1CCOCC1)CC2 (centres undefined) | 4% | -5% | 14µM* | i
Cc1nn(-c2ccccc2)c2c1C(C)N(CC1CN([S+](=O)([O-])c3cccs3)C1)C2=O (centres undefined) | u | x | -21% | x
O=C(NCc1ccc2c(c1)OCO2)c1cnc2c(c1)N(Cc1ccccc1)CCC2 | u | 4%[70.6 µM] | 50µM* | i
O=C(NC1CCCC1)NC1CCN(Cc2cccc(-c3cccs3)c2)CC1 | u | x | -34% | x
COc1ncccc1-c1cc(C(=O)N2CCC(OC)CC2)c2c(c1)ncn2C | -17%[172 µM] | 1%[70.6 µM] | u | i
CCCN1CCCC2(CCN(c3cc(C)c4cccc(OC)c4n3)C2)C1=O (centres undefined) | u | -2% | -17% | i
CCCn1cc(-c2ccnc(NC3CCN(Cc4ccccn4)CC3)n2)c(C)n1 | 28µM* | -6% | u | i
O=C(NCC(F)(F)F)c1cc(-c2cc(Cl)cc(Cl)c2)c2cccn2n1 | 40µM* | x | u | x
c1cnc2nc(-c3c[nH]c4ncccc34)[nH]c2c1 | u | 12%[70.6 µM] | u | 89µM*
COc1cccc(-c2cccc(CN3CCCC3C(=O)NCc3ccc(Cl)cc3)c2)c1 (centres undefined) | 40µM* | x | 40µM* | x
Cc1ccc(C)c(Cn2ccn3nc4c(c3c2=O)CCCC4)c1 | 40µM* | -1% | u | i
Cc1nncn1C1CCN(S(=O)(=O)c2ccc(F)c(Cl)c2)CC1 | -19% | -11% | -12% | i
CN1CCN(C(=O)c2csc(N3CCN(c4ccc(Cl)cc4)CC3)n2)CC1 | u | -11% | u | u
COCCNC(=O)c1cc(C2CC2)nc2c1c(C1CCCN1)nn2-c1ccccc1 (centres undefined) | 79µM* | x | u | x
CC1(C)[C@H]2CC[C@@H](CNC(=O)c3cncc(Br)c3)[C@@H]1C2 | 79µM* | 5% | u | i
O=C(NCCCc1ccccc1F)[C@@]12CNC[C@@H]1CN(Cc1ccccc1)C2 | 45µM* | 3% | 28µM* | i
CCOc1cc(=O)n2c(c1C(=O)Nc1ccc(OC)cc1OC)CCCC2 | u | -3% | u | i
CCCn1cc(-c2ccnc(NCc3c(F)ccc(C)c3F)n2)c(C)n1 | 50µM* | 1% | u | i
SMILES | HEK cytotox | NPR1 antag | NIH3T3 tox | FLuc inh
O=C(Cc1c[nH]c2ncc(-c3cccc(F)c3)cc12)NCc1cccnc1 | 71µM* | u | u | i
O=C(C1CCCN([S+](=O)([O-])c2cccs2)C1)N1CCCC1c1nc2ccncc2[nH]1 (centres undefined) | 3% | x | -9% | x
COc1cccc(CNC(=O)c2cc(-c3cccc(C(F)(F)F)c3)c3nncn3n2)c1 | u | x | -13% | x
Cc1noc(C)c1[S+](=O)([O-])N1CCC2(CC1)CC(c1cccc(C(F)(F)F)c1)=NO2 | u | x | 4.5µM* | x
COc1ccc(CC(=O)NC2CCCc3c2[nH]c2ccc(F)cc32)cc1OC (centres undefined) | u | u | u | i
O=C(NC1CCCC1)c1cc(C2CC2)nc2onc(C3CCCN3)c12 (centres undefined) | -6% | x | -19% | x
O=C(NCc1cccnc1)c1cc(CN2CCC(Cc3ccccc3)CC2)on1 | -28% | -7% | 32µM* | i
COC1CN(c2cccc(F)c2)C12CCN(C(=O)NC1CCCCC1)CC2 (centres undefined) | 45µM* | 2% | u | i
COCCc1noc([C@@H]2CN(Cc3ccc(C(C)C)cc3)C[C@H]2CO)n1 | 40µM* | -28% | u | i
COc1ccc(Nc2ccnc(N3CCCC(C(=O)NCCc4ccccc4F)C3)n2)cc1 (centres undefined) | 22µM* | x | u | x
COc1ccccc1C(=O)N1CC(Oc2ccc(F)cc2C)C1 | 71µM* | 15%[70.6 µM] | u | i
CC(=O)N1CC2(CCCN(Cc3cc4ccccc4[nH]3)C2)Cc2ccccc21 (centres undefined) | u | x | 25µM* | x
O=C([C@@H]1C[C@H](c2ccc(F)cc2)N(Cc2ccccc2Cl)C1)N1CCOCC1 | u | -5%[70.6 µM] | 89µM* | i
CCN(CC)C(=O)N1CC(Oc2ccccc2-c2nc(-c3cnccn3)no2)C1 | u | -6% | -11% | i
CCCC1=Nc2cc(C(=O)NCCc3ccccc3)ccc2Sc2ccc(C)cc21 | u | -12% | -48% | i
COc1cccc(-c2cc(-c3ccc(OC)nc3)c3cncn3c2)c1 | u | -19%[70.6 µM] | u | i
Clc1ccc(-c2nnc([C@H]3CCN(Cc4ccco4)C3)o2)cc1 | -21%[172 µM] | -6%[70.6 µM] | -37%[174 µM] | 45µM*
COC(=O)NC1CCN(C(=O)c2cccc(-c3ccc(OC)nn3)c2)CC1 | -9%[172 µM] | x | -14%[138 µM] | x
COc1ccc(-c2noc([C@@H]3C[C@@H](O)CN3Cc3cccc(C#N)c3)n2)cc1 | u | u | -26%[138 µM] | 22µM*
CC(C)NC(=O)N1CCCN(c2ccc3nnc(C4CC4)n3n2)CC1 | -3% | x | -24% | x
CN(C)C(=O)c1ccc2cc[nH]c2n1 | i | x | i | x
COC[C@@H]1CN(Cc2ccccc2OC(C)C)C[C@H]1C(N)=O | -19% | 5% | -5% | i
COC(=O)NC1CCCN(Cc2cccc(-c3ccc(C)c(Cl)c3)c2)C1 (centres undefined) | 45µM* | x | u | x
O=C(COc1ccc(F)cc1)Nc1cccc(-c2nnc3n2CCCC3)c1 | u | -21% | -24% | u
